About 540 (0.62%) of roughly 87,000 compounds were called active. No rule for the calls is given here. The full list was thinned out, with actives kept by preference. Entries with a potency or affinity are not part of this list.
Assay: MT1-MMP gene expression reporter suppression – cell-based, luciferase reporter, luminescence (AID 618);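 also: actives suppress MT1-MMP promoter-driven transcription so potencies describe inhibitors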
Details: MT1-MMP promoter luciferase reporter cells

Question: Which outcome does the source give for CCC/C=C(\CCC)C(NP(=O)(c1ccccc1)c1ccccc1)c1ccccc1 (stereo not given) here?
Answer: Its outcome is “inactive”.

Question: Which outcome does the source give for COc1ccc(Nc2ncc(C(=O)N3CCC4(CC3)OCCO4)c3ccccc23)cc1 here?
Answer: Its outcome is “inactive”.

Question: For CCCCn1c(O)c(C(C)=Nc2c(C)n(C)n(-c3ccccc3)c2=O)c(=O)[nH]c1=O, which outcome is on record?
Answer: The outcome was “inactive”.

Question: For CC(C)c1cccc(C(C)C)c1OCCn1ccnc1, which outcome is on record?
Answer: The outcome was “inactive”.

Question: Which outcome does the source give for CC12CN3CC(C)(CN(C1)P3(=O)Oc1ccccc1)C2=O (stereo not given) here?
Answer: Its outcome is “inactive”.

Question: With CC(C)CCC1(CCc2ccncc2)C(=O)NC(=O)NC1=O as the compound, how does the outcome read?
Answer: Its outcome is “inactive”.

Question: With COC(=O)[C@@H]1[C@@H](C(=O)OC)C2(c3ccccc3-c3ccccc32)N(c2ccc(Cl)cc2)N1C#N as the compound, how does the outcome read?
Answer: The outcome was “inactive”.

Question: With CCC(C)OC(=O)c1c(N)n(Cc2cccs2)c2nc3ccccc3nc12 (stereo not given) as the compound, how does the outcome read?
Answer: Its outcome is “inactive”.

Question: For CN(C)CCCN=Cc1c(O)n(CCc2ccc(F)cc2)c(=O)[nH]c1=O, which outcome is on record?
Answer: The outcome was “inactive”.

Question: Which outcome does the source give for C[C@H]1CCC/C=C/C2C[C@H](O)CC2[C@H](O)/C=C/C(=O)O1 (stereo not given in full) here?
Answer: The outcome was “active”.

Question: With CCOC(=O)CC1=C(C(=O)OCC)C2(C(=O)N1CC(=O)OC)C(C#N)=C(N)Oc1ccccc12 (stereo not given) as the compound, how does the outcome read?
Answer: The outcome was “inactive”.

Question: With C[C@H]1CCCC(=O)CCC/C=C/c2cc(O)cc(O)c2C(=O)O1 as the compound, how does the outcome read?
Answer: Its outcome is “inactive”.

Question: With CN(C)CCN=Cc1c(O)n(-c2cccc3ccccc23)c(=O)[nH]c1=O as the compound, how does the outcome read?
Answer: Its outcome is “inactive”.

Question: For Cc1ccc(N(C)C(=O)Oc2cccc3cccnc23)cc1, which outcome is on record?
Answer: Its outcome is “inactive”.

Question: Which outcome does the source give for O=c1[nH]c2ccccc2n1CCCN1CCC(n2c(=O)[nH]c3cc(Cl)ccc32)CC1 here?
Answer: Its outcome is “inactive”.

Question: With COC(=O)C[C@]1(C(=O)OC)CN(C#N)N(c2ccc(Cl)cc2)C12c1ccccc1-c1ccccc12 as the compound, how does the outcome read?
Answer: The outcome was “active”.

Question: For Cc1ccc(-n2nc(C)cc2NC(=O)COc2cc(C)cc3oc(=O)c4c(c23)CCC4)cc1, which outcome is on record?
Answer: The outcome was “inactive”.

Question: With CCN1CCN(C(=O)COc2cc(=O)n(CC)c3ccccc23)CC1 as the compound, how does the outcome read?
Answer: The outcome was “inactive”.

Question: Which outcome does the source give for Cc1ccc(C2(O)CC(C)N(C)CC2C)cc1 (stereo not given) here?
Answer: The outcome was “inactive”.

Question: For Cn1c(O)c(C=NCc2cccs2)c(=O)n(C)c1=O, which outcome is on record?
Answer: Its outcome is “inactive”.

Question: Which outcome does the source give for CCOC(=O)C1=C(N)Oc2ccccc2C12C(=O)N(CC(=O)OC)C(CC(=O)OC)=C2C(=O)OC (stereo not given) here?
Answer: Its outcome is “inactive”.

Question: Which outcome does the source give for Cc1nc2c(=O)n(C)c(=O)nc-2n(C)n1 here?
Answer: Its outcome is “active”.

Question: Which outcome does the source give for Nc1ccccc1C(=O)OCCOc1ccccc1 here?
Answer: The outcome was “active”.

Question: For CCCCCCOC(=O)c1ccccc1N, which outcome is on record?
Answer: Its outcome is “inactive”.

Question: For COC(=O)C1CN(C#N)N(c2ccc(Cl)cc2)C12c1ccccc1-c1ccccc12 (stereo not given), which outcome is on record?
Answer: The outcome was “active”.

Question: Which outcome does the source give for CCCCOP(=O)(CN1CCOCC1)OCCCC here?
Answer: Its outcome is “inactive”.

Question: For CCCCn1c(O)c(C=NC2CC3CCC2(C)C3(C)C)c(=O)[nH]c1=O (stereo not given), which outcome is on record?
Answer: The outcome was “inactive”.

Question: For O=C1CC(N2CCC(n3c(=O)[nH]c4ccccc43)CC2)C(=O)N1c1ccc(F)cc1 (stereo not given), which outcome is on record?
Answer: The outcome was “inactive”.

Question: Which outcome does the source give for CCCN1[C@@H]2C[C@@H](O)CC[C@@H]2C[C@H]1C(=O)OC here?
Answer: The outcome was “inactive”.

Question: For O=c1[nH]c2ccccc2n1C1CCN(CCCC(c2ccc(F)cc2)c2ccc(F)cc2)CC1, which outcome is on record?
Answer: Its outcome is “active”.

Question: For CN1CCN(C(=O)COc2ccc(-c3nc4ccccc4s3)cc2)CC1, which outcome is on record?
Answer: The outcome was “active”.

Question: With C[C@H]1CCC[C@@H](O)CCC/C=C/c2cc(O)cc(O)c2C(=O)O1 as the compound, how does the outcome read?
Answer: Its outcome is “inactive”.

Question: Which outcome does the source give for CCn1c(=O)cc(OCC(=O)N2CCN(Cc3ccc4c(c3)OCO4)CC2)c2ccccc21 here?
Answer: Its outcome is “inactive”.

Question: With COc1cccc(OC)c1C1=NCC(=O)Nc2c1oc1ccc(Br)cc21 as the compound, how does the outcome read?
Answer: Its outcome is “active”.

Question: Which outcome does the source give for Nc1ccccc1C(=O)OC1CSC1 here?
Answer: Its outcome is “inactive”.

Question: For COc1cccc(OCC(=O)N2CCN(C)CC2)c1, which outcome is on record?
Answer: The outcome was “inactive”.

Question: For c1ccc2c(CNC3CCCCCC3)c[nH]c2c1, which outcome is on record?
Answer: Its outcome is “inactive”.

Question: For O=C1CN=C(c2ccccc2)c2oc3ccc(Br)cc3c2N1, which outcome is on record?
Answer: The outcome was “inactive”.

Question: For CN1CCN(C(=O)COc2ccc(S(=O)(=O)N(C)Cc3ccccc3)cc2)CC1, which outcome is on record?
Answer: The outcome was “inactive”.

Question: For CCOc1cc(-c2nc3c(C)cccn3c2NCC2CCCO2)ccc1O (stereo not given), which outcome is on record?
Answer: Its outcome is “inactive”.

Source: PubChem BioAssay AID618 (Sanford-Burnham Center for Chemical Genomics, 2007)
